Results from PubChem BioAssay (NCATS).
Records with an inconclusive call do not appear. The source made the active and inactive calls. Calls come from the whole dose curve; as a rule, active = well fitted curve in the direction sought with a large enough effect; inconclusive = small, poorly fitted or top-dose-only effect, or another doubt; inactive = no such curve, though single readings can be large; an effect the other way counts as inactive or inconclusive. Square brackets hold non-standard residues; d marks the D form. Peptide text beside a SMILES is read from it. 2Abz = Nc1ccccc1C(=O)O

Tests used:
[1] = molecular target: Cellular tumor antigen p53 (Homo sapiens) (UniProt P04637); experiment: Primary qHTS for small molecule compounds that upregulate eGFP-tagged delta133p53alpha (in N-terminal) cells. (AID 2060322); conditions: NCI-H358 eGFP-delta133p53alpha fluorescence, 24 h; activation: hits give high values;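 note: cells pre-induced with doxycycline then dosed without doxycycline; series mostly up to about 56 µM; 0% = DMSO vehicle and 100% = reference activator; nearly all actives have a fitted effect of over 75% in size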
In short: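 NCI-H358 cells pre-induced 24 h with 10 ng/ml doxycycline for eGFP-delta133p53alpha, plated dox-free and exposed 24 h at 37C to titrated compounds. Fixed, Hoechst-stained; gated GFP peak intensity by laser scanning cytometry, normalized to DMSO (0%) and 57.5 uM 5-azacytidine (100%).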

[2] = molecular target: Aldehyde dehydrogenase, mitochondrial (Homo sapiens) (UniProt P05091); experiment: qHTS for Inhibitors of the Aldehyde Dehydrogenase Family (ALDH2) Primary screen (AID 2061308);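 note: plate controls were vehicle for no effect and reference inhibitor for full effect; nearly all actives have a fitted effect of over 55% in size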
[3] = molecular target: Retinaldehyde dehydrogenase 3 (Homo sapiens) (UniProt P47895); experiment: qHTS for Inhibitors of the Aldehyde Dehydrogenase Family (ALDH1A3) Primary screen (AID 2061315);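 note: plate controls were DMSO vehicle for no effect and reference inhibitor for full effect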

Cellular tumor antigen p53 (Homo sapiens), sequence (P04637 whole entry, looked up): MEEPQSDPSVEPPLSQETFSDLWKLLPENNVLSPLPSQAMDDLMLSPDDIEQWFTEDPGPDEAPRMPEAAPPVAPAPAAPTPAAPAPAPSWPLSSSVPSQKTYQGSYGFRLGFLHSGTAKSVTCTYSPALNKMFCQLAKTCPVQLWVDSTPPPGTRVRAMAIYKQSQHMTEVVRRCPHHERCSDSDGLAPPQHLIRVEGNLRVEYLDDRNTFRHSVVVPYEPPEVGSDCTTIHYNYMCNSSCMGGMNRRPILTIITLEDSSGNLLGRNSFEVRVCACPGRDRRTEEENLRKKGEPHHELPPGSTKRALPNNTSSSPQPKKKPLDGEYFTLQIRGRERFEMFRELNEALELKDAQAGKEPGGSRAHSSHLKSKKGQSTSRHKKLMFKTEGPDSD

CCc1cc(CN2CC(C(=O)O)C2)sc1-c1noc(-c2ccc(Oc3ccccc3)cc2)n1
inactive: activation [1] -2.39% | Potency [2] | Potency [3]

C[C@@H]1O[C@@H](OC[C@H]2O[C@@H](Oc3cc(O)cc4c3C(=O)C(O)(Cc3ccc(O)cc3)O4)[C@H](O)[C@@H](O)[C@@H]2O)[C@H](O)[C@H](O)[C@H]1O (some centres undefined)
inactive: activation [1] -11.5% | Potency [2] | Potency [3]

CC(=O)OC1CC2(C)C(CCC(C)C23Cc2c(O)cc4c(c2O3)CNC4=O)C(C)(C)C1O (centres undefined)
inactive: activation [1] 9.92% | Potency [2] | Potency [3]

CC/C=C/CC1=C(CCCCCCCC(=O)O)CCC1=O
inactive: activation [1] -17.9% | Potency [2] | Potency [3]

CC1(C)CC[C@]2(C(=O)O[C@@H]3O[C@H](CO)[C@@H](O)[C@H](O)[C@H]3O)CC[C@]3(C)C(=CCC4[C@@]5(C)C[C@@H](O)[C@H](O)[C@](C)(C=O)C5CC[C@]43C)[C@@H]2[C@@H]1O (some centres undefined)
inactive: activation [1] -0.893% | Potency [2] | Potency [3]

CC1(C)C2CC(OC3OC(COC4OCC(O)(CO)C4O)C(O)C(O)C3O)C1(C)CC2O (centres undefined)
inactive: activation [1] 1.79% | Potency [2] | Potency [3]

C=C1C(=O)OC2CC(COC(=O)C(C)C)=C(C(C)CCCOC(C)=O)[C@@H](OC(C)=O)C12 (some centres undefined)
inactive: activation [1] 6.87% | Potency [2] | Potency [3]

C[C@@H]1CC[C@H]2C(C)(C)[C@H](O)[C@H](O)C[C@]2(C)[C@@]12Cc1c(O)cc3c(c1O2)CNC3=O
inactive: activation [1] -3.82% | Potency [2] | Potency [3]

C[C@@H]1O[C@@H](O[C@@H]2CO[C@@H](O[C@H]3CC[C@@]4(C)C(CC[C@]5(C)C4CC=C4[C@@H]6CC(C)(C)CC[C@]6(C(=O)O[C@@H]6O[C@H](CO)[C@@H](O)[C@H](O)[C@H]6O)CC[C@]45C)[C@]3(C)CO)[C@H](O)[C@H]2O[C@@H]2O[C@H](CO)[C@@H](O)[C@H](O)[C@H]2O)[C@H](O)[C@H](O)[C@H]1O (some centres undefined)
inactive: activation [1] -16.1% | Potency [2] | Potency [3]

CCC(C)C1NC(=O)C2CCCN2C(=O)C(C(C)C)NC(=O)c2ccccc2NC(=O)C(Cc2ccc(O)cc2)NC(=O)C(C)NC(=O)C(C(C)O)NC1=O (centres undefined) (cyclo([2Abz]VPITAY); configuration not given here)
inactive: activation [1] 0.763% | Potency [2] | Potency [3]

CCCn1cc2c(nc(NC(=O)Nc3ccc(OC)cc3)n3nc(-c4ccco4)nc23)n1
inactive: activation [1] 9.07% | Potency [2] | Potency [3]

C=C1CC/C=C(/C(=O)O)CCC2C1CC2(C)C (centres undefined)
inactive: activation [1] -4.58% | Potency [2] | Potency [3]

C[C@@H]1CC[C@@]23CC[C@]4(C)[C@@](C=CC5[C@@]6(C)CC[C@H](O)C(C)(C)C6CC[C@]54C)(OC2=O)C3[C@H]1C (some centres undefined)
inactive: activation [1] 12.2% | Potency [2] | Potency [3]

CCC(C)/C=C(C)/C=C/C1=CC2=C(Cl)C(=O)C(C)(OC(C)=O)C(=O)C2=CN1CCCCC(N)C(=O)O (centres undefined)
inactive: activation [1] -16.8% | Potency [2] | Potency [3]

COc1c(C)c(OCC=C(C)C)cc2c1C(=O)NC2=O
inactive: activation [1] -12.2% | Potency [2] | Potency [3]

C=C1C(=O)O[C@H]2[C@H]1[C@@H](OC(=O)/C(C)=C\C)C[C@]1(C)O[C@@H]1[C@H]1O[C@H]1C(=C)[C@H]2O
inactive: activation [1] -10.7% | Potency [2] | Potency [3]

C/C=C(\C)C(=O)OCC1OC(OC2OC(CO)C(O)C(O)C2O)C(O)C(O)C1O (centres undefined)
inactive: activation [1] -16.8% | Potency [2] | Potency [3]

COC1C2=C(COC2=O)C2(C)CCCC(C)(CO)C2C1OC(=O)c1ccccc1 (centres undefined)
inactive: activation [1] -16% | Potency [2] | Potency [3]

C=C1C[C@]23C[C@H]1[C@@H](O)C[C@H]2[C@@]12C=C[C@H](O)[C@@](C)(C(=O)O1)[C@H]2[C@@H]3C(=O)O
inactive: activation [1] -13% | Potency [2] | Potency [3]

O=C(O)c1cccc(C(=O)CCC2OC(n3cnc4c(=O)[nH]cnc43)C(O)C2O)c1 (centres undefined)
inactive: activation [1] 15.3% | Potency [2] | Potency [3]

C[C@@H]1C(=O)O[C@H]2[C@H]1CC[C@@]1(C)C(=O)C=C[C@@](C)(O)[C@H]21
inactive: activation [1] 15.2% | Potency [2] | Potency [3]

COc1cc(C2Oc3c(OC)cc(CCCO)cc3C2CO)ccc1O[C@H]1O[C@H](C)[C@@H](O)[C@H](O)[C@@H]1O (some centres undefined)
inactive: activation [1] -13.7% | Potency [2] | Potency [3]

CC(C)=CCCC1(C)C=Cc2c(c(C)cc3c2[nH]c2ccccc23)O1 (centres undefined)
inactive: activation [1] 2.29% | Potency [2] | Potency [3]
